Here are results for 38 compounds from PubChem BioAssay (Tox21).

Inconclusive results are not listed. Where a call stands in place of a potency, no number is given. A number with no mark means an inactive call. Active and inactive are the calls of the source. Calls follow the shape of the dose curve; as a rule, active = well fitted curve in the direction sought with a large enough effect in the repeat runs; inconclusive = weak or mixed curves; inactive = no such curve, though single readings can be large; an effect the other way counts as inactive or inconclusive. Where a SMILES comes first, the peptide text is derived from it. [ ]: non-standard residue; d: D form. pGlu = O=C1CC[C@@H](C(=O)O)N1

In the first test the target is Luciferin 4-monooxygenase (Photinus pyralis) (UniProt P08659). Put plainly: qHTS assay to identify small molecule inhibitors of firefly luciferase (AID 1224835). Also: nearly all actives have a fitted effect of over 25% in size. Also: potency is read from the fitted curve at half-maximal effect. The following applies: purified P. pyralis luciferase, luminescence inhibition; series mostly up to 115 µM. A digest of the protocol: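 Quantitative HTS format; KM concentrations of both substrates. Purified P. pyralis FLuc activity quantified from luminescence images.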
Sequence of Luciferin 4-monooxygenase (Photinus pyralis) (P08659 whole entry, looked up): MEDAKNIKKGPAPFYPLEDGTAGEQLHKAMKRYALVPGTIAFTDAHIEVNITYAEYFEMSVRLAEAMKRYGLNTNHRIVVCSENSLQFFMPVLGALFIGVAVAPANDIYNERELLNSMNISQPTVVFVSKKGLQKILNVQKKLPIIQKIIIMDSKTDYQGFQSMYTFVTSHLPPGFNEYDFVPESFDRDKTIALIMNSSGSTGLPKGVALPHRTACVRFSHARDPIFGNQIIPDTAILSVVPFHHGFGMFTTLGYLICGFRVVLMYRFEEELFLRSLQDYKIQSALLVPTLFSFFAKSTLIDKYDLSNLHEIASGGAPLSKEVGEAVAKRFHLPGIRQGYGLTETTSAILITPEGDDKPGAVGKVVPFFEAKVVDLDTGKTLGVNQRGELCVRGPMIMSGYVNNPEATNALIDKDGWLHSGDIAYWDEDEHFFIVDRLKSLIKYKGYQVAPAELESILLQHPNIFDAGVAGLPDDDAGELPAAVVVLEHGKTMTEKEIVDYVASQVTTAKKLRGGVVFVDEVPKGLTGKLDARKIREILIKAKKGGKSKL
A general note: In qHTS, concentration-response curves come from the screen itself.
On to `CCCCCCC#CC(=O)OC`, for which the Potency entry was “inactive”.
In the case of `O=C(O)CCSCCC(=O)O`, the Potency entry is “inactive”.
As for `O=Cc1cccc(Br)c1`, the Potency result is “inactive”.
In the case of `Cc1ccc(C(=O)c2ccc(CC(=O)O)n2C)cc1`, the Potency was 15.5 µM (active).
In the case of `CCCCCCCCCCCCCCCCCCO`, the Potency result is “inactive”.
As to `CCN(C=O)CC`, the Potency entry is “inactive”.
As to `COc1ccc2cc1Oc1cc3c(cc1OC)CC[N+](C)(C)[C@H]3Cc1ccc(cc1)Oc1c(OC)c(OC)cc3c1[C@@H](C2)[N+](C)(C)CC3`, the Potency entry is “inactive”.
Take `Cc1ccc(C(=O)c2ccccc2)cc1`: the Potency is 31.7 µM (active).
On to `CC(C)C[C@@H](N)C(=O)O`, for which the activity change, negative = inhibition is -3.09% [at 23.6 µM].
As to `O=C(O)CC(C(=O)O)S(=O)(=O)O` (stereo unspecified), the Potency entry is “inactive”.
Same read-out and setting: under `CC1(C)OC[C@@H](COC(=O)CCc2ccc(OC[C@@H](O)CNCCNC(=O)N3CCOCC3)cc2)O1` stands “inactive”; under `CC(CC=O)CC(C)(C)C` (stereo unspecified), “inactive”.
Regarding `NC(CCC(=O)O)C(=O)O` (stereo unspecified), the Potency entry is “inactive”.
Same read-out and setting: under `CCOC(=O)C(=O)CCCCCCl` stands “inactive”.
The same measure, in the same setting: under `Clc1cc(Cl)cc(Cl)c1` stands “inactive”.
Still for that read-out and setting: under `CO/N=C(\C(=O)N[C@@H]1C(=O)N2C(C(=O)O)=C(CSc3nc(=O)c(O)nn3C)CS[C@H]12)c1csc(N)n1` stands “inactive”; under `CCNC(=O)[C@@H]1CCCN1C(=O)[C@H](CCCN=C(N)N)NC(=O)[C@H](CC(C)C)NC(=O)CNC(=O)[C@H](Cc1ccc(O)cc1)NC(=O)[C@H](CO)NC(=O)[C@H](Cc1c[nH]c2ccccc12)NC(=O)[C@H](Cc1cnc[nH]1)NC(=O)[C@@H]1CCC(=O)N1` ([pGlu]HWSYGLRP-NHEt), “inactive”.
In the case of `CCCO[Si](OCCC)(OCCC)OCCC`, the Potency result is “inactive”.
For `CCCCCCCCCCCCSC`, the Potency result is “inactive”.
As to `CC(C)(C)c1ccc(-c2ccc(C(C)(C)C)cc2)cc1`, the Potency result was “inactive”.
Consider `CC(C#N)(CCC(=O)O)N=NC(C)(C#N)CCC(=O)O` (stereo unspecified), for which the Potency result was “inactive”.
With `NCCCC[C@H](N[C@@H](CCc1ccccc1)C(=O)O)C(=O)N1CCC[C@H]1C(=O)O`, the Potency result was “inactive”.
With `CC(=O)Nc1ccc(OCC(O)CNC(C)C)cc1` (stereo unspecified), the Potency entry is “inactive”.
For the compound `CCCCOCCOC(=O)CCCCCCCCC(=O)OCCOCCCC`, the Potency result was “inactive”.
As for `CC(C)C(=O)OC(=O)C(C)C`, the Potency result is “inactive”.
On to `CCCOC(=O)CC`, for which the Potency result is “inactive”.
As to `COc1cc(C)nc(-n2nc(C)cc2OC)n1`, the Potency entry was “inactive”.
The same measure, in the same setting: under `O=[N+]([O-])c1ccc(/C=N\O)o1` stands “inactive”; under `[O-][n+]1cccc(CO)c1`, “inactive”; under `O=S(=O)(O)c1cccc2c(S(=O)(=O)O)cccc12`, “inactive”.
Still for that read-out and setting: next, `CCCCCC(=O)OCCc1ccccc1`: 15.9 µM (active); `COc1ccccc1OCC1CNC(=O)O1` (stereo unspecified): “inactive”.
As to `CCCCCC(C)N` (stereo unspecified), the Potency entry was “inactive”.
As to `COC(=O)C1=C(C)NC(C)=C(C(=O)OC(C)C)C1c1cccc2nonc12` (stereo unspecified), the Potency entry is “inactive”.
The same measure, in the same setting: under `CCC(C(=O)NC(=O)NC(C)=O)c1ccccc1` (stereo unspecified) stands “inactive”; under `CC[C@H]1OC(=O)[C@H](C)[C@@H](O[C@H]2C[C@@](C)(OC)[C@@H](O)[C@H](C)O2)[C@H](C)[C@@H](O[C@@H]2O[C@H](C)C[C@H](N(C)C)[C@H]2O)[C@](C)(OC)C[C@@H](C)C(=O)[C@H](C)[C@@H](O)[C@]1(C)O`, “inactive”; under `C=CCOCC(O)CO` (stereo unspecified), “inactive”.
Take `CC(=O)Oc1cccc(C)c1`: the Potency result was “inactive”.

System in a further test: not listed separately
Put plainly: qHTS assay to identify small molecule agonists of the constitutive androstane receptor (CAR) signaling pathway - cell viability counter screen (AID 1224836). Also: nearly all actives have a fitted effect of over 45% in size. Particulars: HepG2-CYP2B6-hCAR viability, CellTiter-Fluor, 23 h, PK11195 added to every well; series mostly up to 92.4 µM. An outline of the steps: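 HepG2 cells stably carrying hCAR and a CYP2B6-2.2kb reporter were plated 4 h, then given compounds at 15 concentrations plus PK11195 (final 0.75 uM). After 23 h at 37 C, viability was read by CellTiter-Fluor fluorescence.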
As for `CCCCCCC#CC(=O)OC`, the call was inactive.
Take `O=C(O)CCSCCC(=O)O`: the compound was called inactive.
Take `O=Cc1cccc(Br)c1`: the result was inactive.
On to `Cc1ccc(C(=O)c2ccc(CC(=O)O)n2C)cc1`, for which the result was inactive.
As for `CCCCCCCCCCCCCCCCCCO`, the outcome was inactive.
As to `CCN(C=O)CC`, the compound was classed as inactive.
Same read-out and setting: under `COc1ccc2cc1Oc1cc3c(cc1OC)CC[N+](C)(C)[C@H]3Cc1ccc(cc1)Oc1c(OC)c(OC)cc3c1[C@@H](C2)[N+](C)(C)CC3` stands “inactive”.
`Cc1ccc(C(=O)c2ccccc2)cc1`: the result was inactive.
As to `CC(C)C[C@@H](N)C(=O)O`, the viability change, negative = cytotoxic is 3.64% [at 19 µM].
`O=C(O)CC(C(=O)O)S(=O)(=O)O` (stereo unspecified): the call was inactive.
Same read-out and setting: under `CC1(C)OC[C@@H](COC(=O)CCc2ccc(OC[C@@H](O)CNCCNC(=O)N3CCOCC3)cc2)O1` stands “inactive”.
With `CC(CC=O)CC(C)(C)C` (stereo unspecified), the outcome was inactive.
Same read-out and setting: next, `NC(CCC(=O)O)C(=O)O` (stereo unspecified): “inactive”.
Same read-out and setting: next, `CCOC(=O)C(=O)CCCCCCl`: “inactive”.
On the same count and under the same terms, next, `Clc1cc(Cl)cc(Cl)c1`: “inactive”.
For `CO/N=C(\C(=O)N[C@@H]1C(=O)N2C(C(=O)O)=C(CSc3nc(=O)c(O)nn3C)CS[C@H]12)c1csc(N)n1`, the compound was called inactive.
The same measure, in the same setting: next, `CCNC(=O)[C@@H]1CCCN1C(=O)[C@H](CCCN=C(N)N)NC(=O)[C@H](CC(C)C)NC(=O)CNC(=O)[C@H](Cc1ccc(O)cc1)NC(=O)[C@H](CO)NC(=O)[C@H](Cc1c[nH]c2ccccc12)NC(=O)[C@H](Cc1cnc[nH]1)NC(=O)[C@@H]1CCC(=O)N1` ([pGlu]HWSYGLRP-NHEt): “inactive”.
Consider `CCCO[Si](OCCC)(OCCC)OCCC`, for which the outcome was inactive.
For the compound `CCCCCCCCCCCCSC`, the result was inactive.
Still for that read-out and setting: under `CC(C)(C)c1ccc(-c2ccc(C(C)(C)C)cc2)cc1` stands “inactive”.
With `CC(C#N)(CCC(=O)O)N=NC(C)(C#N)CCC(=O)O` (stereo unspecified), the call was inactive.
In the case of `NCCCC[C@H](N[C@@H](CCc1ccccc1)C(=O)O)C(=O)N1CCC[C@H]1C(=O)O`, the call was inactive.
Same read-out and setting: under `CC(=O)Nc1ccc(OCC(O)CNC(C)C)cc1` (stereo unspecified) stands “inactive”; under `CCCCOCCOC(=O)CCCCCCCCC(=O)OCCOCCCC`, “inactive”; under `CC(C)C(=O)OC(=O)C(C)C`, “inactive”.
Same read-out and setting: next, `CCCOC(=O)CC`: “inactive”; `COc1cc(C)nc(-n2nc(C)cc2OC)n1`: “inactive”; `O=[N+]([O-])c1ccc(/C=N\O)o1`: “inactive”.
On the same count and under the same terms, next, `[O-][n+]1cccc(CO)c1`: “inactive”; `O=S(=O)(O)c1cccc2c(S(=O)(=O)O)cccc12`: “inactive”; `CCCCCC(=O)OCCc1ccccc1`: “inactive”.
As for `COc1ccccc1OCC1CNC(=O)O1` (stereo unspecified), the call was inactive.
`CCCCCC(C)N` (stereo unspecified): the compound was called inactive.
Still for that read-out and setting: next, `COC(=O)C1=C(C)NC(C)=C(C(=O)OC(C)C)C1c1cccc2nonc12` (stereo unspecified): “inactive”.
On the same count and under the same terms, next, `CCC(C(=O)NC(=O)NC(C)=O)c1ccccc1` (stereo unspecified): “inactive”; `CC[C@H]1OC(=O)[C@H](C)[C@@H](O[C@H]2C[C@@](C)(OC)[C@@H](O)[C@H](C)O2)[C@H](C)[C@@H](O[C@@H]2O[C@H](C)C[C@H](N(C)C)[C@H]2O)[C@](C)(OC)C[C@@H](C)C(=O)[C@H](C)[C@@H](O)[C@]1(C)O`: “inactive”; `C=CCOCC(O)CO` (stereo unspecified): “inactive”.
As for `CC(=O)Oc1cccc(C)c1`, the outcome was inactive.
